3 compounds from PubChem BioAssay (EPA / NIEHS) can be followed below.

Common to all, as to details: mRNA level, 48 h; actives raise or lower the signal
Read-out in test [1]: Cytochrome P450 7A1 (Homo sapiens) (UniProt P22680)
As to the kind of experiment: LTEA_HepaRG_CYP7A1: Life Technologies and Expression Analysis (LTEA) Assay for Cytochrome P450 7A1 (CYP7A1) using HepaRG (AID 2283496). The essentials: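 HepaRG, 48 h exposure, 8-pt half-log series from 100 uM, 0.5% DMSO vehicle, duplicates. Readout: TaqMan qRT-PCR mRNA vs three housekeeping genes; bidirectional curve fit against DMSO baseline.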

Read-out in test [2]: Glutathione S-Transferase (GSTA2), GSTA2 (gene 2939)
As to the kind of experiment: LTEA_HepaRG_GSTA2: Life Technologies and Expression Analysis (LTEA) Assay for Glutathione S-Transferase (GSTA2) using HepaRG (AID 2283497). The essentials:
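GSTA2 transcript levels came from Fluidigm TaqMan qRT-PCR normalized to three housekeeping genes, fitted in both directions against DMSO. HepaRG cultures received chemicals for 48 h in serum-free induction medium (0.5% DMSO), 8 half-log concentrations up to 100 uM, duplicate.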

Read-out in test [3]: Glutamate-cysteine ligase catalytic (GCLC), GCLC (gene 2729)
Description: LTEA_HepaRG_GCLC: Life Technologies and Expression Analysis (LTEA) Assay for Glutamate-cysteine ligase catalytic (GCLC) using HepaRG (AID 2283498). The essentials: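 Expression by TaqMan qRT-PCR, normalized to three housekeeping genes (ACTB, GAPDH, POLR2A), with up- or down-regulation fitted against DMSO. HepaRG cells dosed in duplicate for 48 h with 8 half-log concentrations up to 100 uM, vehicle 0.5% DMSO.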

Read-out in test [4]: growth arrest and DNA damage 45 (GADD45G), GADD45G (gene 10912)
Description: LTEA_HepaRG_GADD45G: Life Technologies and Expression Analysis (LTEA) Assay for growth arrest and DNA damage 45 (GADD45G) using HepaRG (AID 2283499). The essentials: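 GADD45G transcript level by qRT-PCR (housekeeping-normalized: ACTB, GAPDH, POLR2A) after 48 h chemical treatment of a single HepaRG lot in serum-free induction medium; eight-point half-log series up to 100 uM in 0.5% DMSO, duplicates, up- or down-regulation scored.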

Read-out in test [5]: Glutamate-cysteine ligase regulatory (GCLM), GCLM (gene 2730)
Description: LTEA_HepaRG_GCLM: Life Technologies and Expression Analysis (LTEA) Assay for Glutamate-cysteine ligase regulatory (GCLM) using HepaRG (AID 2283500). The essentials: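 GCLM expression quantified by qRT-PCR, normalized to three housekeeping genes, after 48 h chemical treatment of HepaRG cells in duplicate at 8 concentrations (top 100 uM, half-log steps, 0.5% DMSO). Changes fitted both directions against vehicle.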

Read-out in test [6]: Heat shock 70 kDa protein 1 (HSPA1A), gene 3303
Description: LTEA_HepaRG_HSPA1A: Life Technologies and Expression Analysis (LTEA) Assay for Heat shock 70 kDa protein 1 (HSPA1A) using HepaRG (AID 2283502). The essentials: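 HSPA1A expression measured by qRT-PCR with ACTB/GAPDH/POLR2A normalization; curves fitted in both directions relative to DMSO vehicle. Exposure: 48 h in HepaRG cells, duplicate 8-point half-log series from 100 uM, 0.5% DMSO, serum-free induction medium.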

Read-out in test [7]: Hypoxia-inducible factor 1-alpha (Homo sapiens) (UniProt Q16665)
Description: LTEA_HepaRG_HIF1A: Life Technologies and Expression Analysis (LTEA) Assay for Hypoxia-inducible factor 1 (HIF1A) Trancription factor using HepaRG (AID 2283503). The method in brief: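 HIF1A transcript level read by qRT-PCR (ACTB, GAPDH, POLR2A normalization) after 48 h chemical exposure of HepaRG cultures. Eight half-log concentrations, top 100 uM, 0.5% DMSO vehicle, duplicates; bidirectional curve fit against DMSO baseline.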

Read-out in test [8]: 3-Hydroxy-3-Methylglutaryl-CoA Synthase 2 (HMGCS2), HMGCS2 (gene 3158)
Description: LTEA_HepaRG_HMGCS2: Life Technologies and Expression Analysis (LTEA) Assay for 3-Hydroxy-3-Methylglutaryl-CoA Synthase 2 (HMGCS2) using HepaRG (AID 2283504). The method in brief: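 Readout is HMGCS2 transcript by qRT-PCR, housekeeping-normalised (ACTB/GAPDH/POLR2A) and fitted bidirectionally against 0.5% DMSO. Differentiated HepaRG cells received chemicals 48 h, duplicate wells, eight half-log concentrations topping at 100 uM.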

Read-out in test [9]: HGF (gene 3082)
As to the kind of experiment: LTEA_HepaRG_HGF: Life Technologies and Expression Analysis (LTEA) Assay for Hepatocyte Growth Facto (HGF) using HepaRG (AID 2283505). The essentials: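 HGF transcript was quantified by TaqMan qRT-PCR against three housekeeping genes after 48 h treatment of HepaRG cells. Exposure ran in duplicate over eight half-log steps topping at 100 uM in 0.5% DMSO vehicle.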

Read-out in test [10]: Insulin Like Growth Factor 1 (IGF1), IGF1 (gene 3479)
Description: LTEA_HepaRG_IGF1: Life Technologies and Expression Analysis (LTEA) Assay for Insulin Like Growth Factor 1 (IGF1) using HepaRG (AID 2283506). The essentials:
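Expression measured by TaqMan qRT-PCR on a Fluidigm array, with three housekeeping genes for normalisation, after 48 h treatment of HepaRG cells. Top concentration 100 uM with half-log steps, 0.5% DMSO vehicle, bidirectional fit.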

Read-out in test [11]: Intercellular Adhesion Molecule 1 (ICAM1), ICAM1 (gene 3383)
As to the kind of experiment: LTEA_HepaRG_ICAM1: Life Technologies and Expression Analysis (LTEA) Assay for Intercellular Adhesion Molecule 1 (ICAM1) using HepaRG (AID 2283507). The method in brief: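 ICAM1 transcript levels measured by qRT-PCR, normalized to three housekeeping genes (ACTB, GAPDH, POLR2A), after 48 h chemical exposure of HepaRG cells. Duplicate eight-point half-log series from 100 uM in 0.5% DMSO; gain or loss fitted against vehicle.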

Read-out in test [12]: Insulin-like growth factor-binding protein 1 (IGFBP1), IGFBP1 (gene 3484)
As to the kind of experiment: LTEA_HepaRG_IGFBP1: Life Technologies and Expression Analysis (LTEA) Assay for Insulin-like growth factor-binding protein 1 (IGFBP1) using HepaRG (AID 2283508). The method in brief: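 Read-out is qRT-PCR transcript level normalized to three housekeeping genes, fitted in both directions against 0.5% DMSO. Differentiated HepaRG cells received eight half-log concentrations (top 100 uM) in duplicate for 48 h in serum-free induction medium.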

Read-out in test [13]: Interleukin 6 (IL6), IL6 (gene 3569)
As to the kind of experiment: LTEA_HepaRG_IL6: Life Technologies and Expression Analysis (LTEA) Assay for Interleukin 6 (IL6) using HepaRG (AID 2283509). The method in brief:
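Transcript levels, normalized to three housekeeping genes, were quantified by qRT-PCR after 48 h chemical treatment of HepaRG cells. Eight-point half-log series from 100 uM in 0.5% DMSO, duplicates. Fitted both directions against DMSO baseline.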

Read-out in test [14]: Interleukin 6 Receptor (IL6R), IL6R (gene 3570)
Description: LTEA_HepaRG_IL6R: Life Technologies and Expression Analysis (LTEA) Assay for Interleukin 6 Receptor (IL6R) using HepaRG (AID 2283510).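 For AC50: differentiated human HepaRG liver cells in serum-free induction medium.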 The method in brief:
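IL6R transcript level by qRT-PCR after 48 h chemical exposure (8-point, half-log, max 100 uM, 0.5% DMSO vehicle) of HepaRG cells in serum-free induction medium. Normalized to three housekeeping genes; curves fitted in both directions relative to DMSO.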

Read-out in test [15]: Potassium channel subfamily K member 1 (KCNK1), KCNK1 (gene 3775)
Description: LTEA_HepaRG_KCNK1: Life Technologies and Expression Analysis (LTEA) Assay for Potassium channel subfamily K member 1 (KCNK1) using HepaRG (AID 2283511). The method in brief: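 KCNK1 transcript measured by TaqMan qRT-PCR against three housekeeping genes, after HepaRG cells were treated 48 h with eight half-log concentrations (top 100 uM, 0.5% DMSO). Curves fitted bidirectionally relative to vehicle.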

Read-out in test [16]: Keratin 19 (KRT19), KRT19 (gene 3880)
Description: LTEA_HepaRG_KRT19: Life Technologies and Expression Analysis (LTEA) Assay for Keratin 19 (KRT19) using HepaRG (AID 2283512). The essentials:
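KRT19 transcript measured by TaqMan qRT-PCR, referenced to three housekeeping genes, after HepaRG cells received test chemicals for 48 h. Eight half-log concentrations, top 100 uM, 0.5% DMSO vehicle; increases and decreases both fitted.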

Read-out in test [17]: JUN Transcription Factor, JUN (gene 3725)
As to the kind of experiment: LTEA_HepaRG_JUN: Life Technologies and Expression Analysis (LTEA) Assay for JUN Transcription Factor using HepaRG (AID 2283513). The method in brief: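 mRNA measured by TaqMan qRT-PCR after 48 h chemical exposure of HepaRG cultures; normalization to three housekeeping genes. Duplicate eight-point half-log curves from 100 uM in 0.5% DMSO; gain or loss fitted against DMSO baseline.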

Read-out in test [18]: Lipoprotein lipase (LPL), LPL (gene 4023)
Description: LTEA_HepaRG_LPL: Life Technologies and Expression Analysis (LTEA) Assay for Lipoprotein lipase (LPL) using HepaRG (AID 2283515). The essentials: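 LPL transcript levels quantified by TaqMan qRT-PCR against three housekeeping genes after 48 h chemical treatment of HepaRG cells. Eight-point half-log series from 100 uM in 0.5% DMSO, tested in duplicate; bidirectional fitting versus vehicle.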

Read-out in test [19]: Lipase C (LIPC), LIPC (gene 3990)
As to the kind of experiment: LTEA_HepaRG_LIPC: Life Technologies and Expression Analysis (LTEA) Assay for Lipase C (LIPC) using HepaRG (AID 2283514). The method in brief:
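LIPC expression was quantified by qRT-PCR against three housekeeping genes (ACTB, GAPDH, POLR2A). Differentiated human HepaRG cells received eight half-log doses (top 100 uM, 0.5% DMSO) in duplicate for 48 h; fitting bidirectional relative to DMSO.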

Read-out in test [20]: Glutathione S-transferase M3 (GSTM3), GSTM3 (gene 2947)
Description: LTEA_HepaRG_GSTM3: Life Technologies and Expression Analysis (LTEA) Assay for Glutathione S-transferase M3 (GSTM3) using HepaRG (AID 2283501). The essentials: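 GSTM3 transcript levels came from Fluidigm TaqMan qRT-PCR normalized to three housekeeping genes, fitted in both directions against DMSO. HepaRG cultures received chemicals for 48 h in serum-free induction medium (0.5% DMSO), 8 half-log concentrations up to 100 uM, duplicate.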

Activity calls are given as the source filed them. Rule for the calls: active = hit-call score of the fitted dose curve at least 0.9, where 1 is the maximum; inactive = score below 0.9.

Sequence of Hypoxia-inducible factor 1-alpha (Homo sapiens) (Q16665 whole entry, looked up): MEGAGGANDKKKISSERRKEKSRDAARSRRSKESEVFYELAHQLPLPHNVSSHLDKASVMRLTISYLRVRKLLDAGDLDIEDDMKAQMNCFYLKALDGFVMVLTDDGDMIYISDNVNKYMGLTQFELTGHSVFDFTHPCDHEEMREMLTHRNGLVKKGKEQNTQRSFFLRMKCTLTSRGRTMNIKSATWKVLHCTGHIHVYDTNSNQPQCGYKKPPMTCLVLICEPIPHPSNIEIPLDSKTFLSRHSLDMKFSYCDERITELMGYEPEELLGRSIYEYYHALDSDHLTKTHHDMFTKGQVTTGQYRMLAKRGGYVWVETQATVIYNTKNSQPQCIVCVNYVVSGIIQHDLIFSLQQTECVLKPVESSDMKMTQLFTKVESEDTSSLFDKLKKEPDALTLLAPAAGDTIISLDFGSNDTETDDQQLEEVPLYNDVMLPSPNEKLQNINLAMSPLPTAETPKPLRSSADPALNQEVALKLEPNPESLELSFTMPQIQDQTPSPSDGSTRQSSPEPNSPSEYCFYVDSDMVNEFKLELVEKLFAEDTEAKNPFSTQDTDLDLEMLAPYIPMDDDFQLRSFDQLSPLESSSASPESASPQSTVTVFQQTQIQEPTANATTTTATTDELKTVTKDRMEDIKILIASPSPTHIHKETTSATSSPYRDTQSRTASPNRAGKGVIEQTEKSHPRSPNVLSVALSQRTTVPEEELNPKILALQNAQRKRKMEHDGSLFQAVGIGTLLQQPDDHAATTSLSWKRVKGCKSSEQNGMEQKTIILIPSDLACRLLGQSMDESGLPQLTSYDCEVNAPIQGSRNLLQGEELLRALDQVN

In the case of `COc1cc(C(C)C)c2c(c1)S(=O)(=O)N(COc1cc(=O)n3cccc(OCCN4CCCCC4)c3n1)C2=O`, the AC50 is 19.6 µM (active) in test [1]; 20.5 µM (active) in [2]; 12.5 µM (active) in [3]; 19.1 µM (active) in test [4]; 19.7 µM (active) in test [6]; 20 µM (active) in [8]. Further, the concentration at half-maximal activity (AC50) in test [9] is 12.5 µM (active); in test [13], 12.5 µM (active); in test [14] it was 12.5 µM (active); in [16] it was 12.5 µM (active); in test [18], 21.2 µM (active). The compound was classed as inactive in test [5], in test [7], in [10], in test [11], in [12] and in [15]. In addition, the outcome in test [17] was inactive.

For the compound `O=C(O)c1ccc2c(c1)nc(C(=O)NC1CCN(C3CC3)CC1)n2Cc1cc(-c2ccc(Cl)s2)on1`, the call in [1], in test [2], in [3], in [4], in [5] and in test [6] was inactive. The call in test [7], in test [8], in [9], in test [10], in test [11] and in [12] was inactive. Moreover, the compound was classed as inactive in [13], in test [14], in test [15], in test [16], in [17] and in [19]. Besides, the result in test [18] was inactive.

Turning to `Cc1nc(-c2ccccn2)ncc1C(=O)Nn1cc(C)c2cc(F)ccc21`, the result in test [1], in [4], in test [5], in test [20], in test [6] and in test [10] was inactive. The compound was classed as inactive in test [11], in [12], in [13], in test [14], in [15] and in test [16]. Besides, the call in test [17] and in [18] was inactive. The AC50 in test [2] was 65.5 µM (active); in test [7], 81 µM (active); in test [8] it was 66.8 µM (active); in test [9] it was 65.1 µM (active); in [19], 50 µM (active).
